Results from the supplement of paper PMC7366291.
Counter-ions that a name gives are not always drawn. ± gives the standard deviation.

The molecules below were run on Danio rerio Tg(wt1b:EGFP) embryo, pronephros (assay: glomerular separation, fold change vs DMSO control; higher = glomeruli further apart (abnormal)). Settings: 25 µM; exposure: 24-48 hpf.
Outline: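 In HEPES-buffered E3 with 0.003% PTU and 0.5% DMSO, dechorionated Tg(wt1b:EGFP) zebrafish embryos were exposed to 25 μM compound from 24 to 48 hpf at 28.5°C. Pronephroi were then imaged dorsally at 470 nm in 10 z-slices, in 96-well plates filled with agarose. On maximum projections, a Fiji macro turned 16 manually placed reference points into distances and angles, and values more than 2 SD from the feature mean were excluded. Features are fold changes relative to the mean of DMSO-treated embryos from the same day.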

SMILES	glomerular separation
O=C(O)Cc1sc(-c2ccccc2)nc1-c1ccc(Cl)cc1 [Fentiazac]	6.56 ± 3.2
CCC1(c2ccccc2)NC(=O)N(C)C1=O (stereo not given) [Mephenytoin]	1.13 ± 0.4
O=C1c2ccccc2C(=O)C1c1ccccc1 [Phenindione]	1.02 ± 0.37
COc1cc(C(=O)OCCCN2CCCN(CCCOC(=O)c3cc(OC)c(OC)c(OC)c3)CC2)cc(OC)c1OC [Dilazep dihydrochloride]	1 ± 0.36
CC=CC1=C(C(=O)O)N2C(=O)[C@@H](NC(=O)[C@H](N)c3ccc(O)cc3)[C@H]2SC1 [Cefprozil]	0.967 ± 0.4
CCOc1ccccc1OCC1CNCCO1 (stereo not given) [Viloxazine hydrochloride]	1.35 ± 0.55
CC(N/C(=N\C#N)Nc1ccncc1)C(C)(C)C (stereo not given) [Pinacidil]	0.881 ± 0.21
C#C[C@]1(O)CC[C@H]2[C@@H]3CCC4=CC(=O)CC[C@@H]4[C@H]3CC[C@@]21CC [Norgestrel-(-)-D]	0.798 ± 0.23
Oc1c(I)cc(Cl)c2cccnc12 [Clioquinol]	4.35 ± 1.5
N[C@@H](C(=O)N[C@@H]1C(=O)N2C(C(=O)O)=C(Cl)CS[C@H]12)c1ccccc1 [Cefaclor hydrate]	1 ± 0.21
CC1(C)S[C@@H]2[C@H](NC(=O)[C@H](N)c3ccccc3)C(=O)N2[C@H]1C(=O)O [Ampicillin trihydrate]	0.924 ± 0.41
Nc1ccc(S(=O)(=O)Nc2ccc(Cl)nn2)cc1 [Sulfachloropyridazine]	0.92 ± 0.34
Cc1nccn1CC1CCc2c(c3ccccc3n2C)C1=O (stereo not given) [Ondansetron Hydrochloride]	1.05 ± 0.35
CO/N=C(\C(=O)N[C@@H]1C(=O)N2C(C(=O)OC(C)OC(C)=O)=C(COC(N)=O)CS[C@H]12)c1ccco1 (stereo not given in full) [Cefuroxime axetil]	1.21 ± 0.5
CCCNC(C)(C)COC(=O)c1ccccc1 [Meprylcaine hydrochloride]	1.08 ± 0.26
NC(=O)N/N=C/c1ccc([N+](=O)[O-])o1 [Nitrofural]	0.881 ± 0.24
CS(=O)(=O)c1ccc([C@@H](O)[C@@H](CF)NC(=O)C(Cl)Cl)cc1 [Florfenicol]	1.03 ± 0.47
CC1COc2c(N3CCN(C)CC3)c(F)cc3c(=O)c(C(=O)O)cn1c23 (stereo not given) [Ofloxacin]	1.32 ± 0.67
CCCC(C(=O)OCCN(CC)CC)(c1ccccc1)c1ccccc1 [Proadifen hydrochloride]	0.771 ± 0.16
C[C@]12C=CC(=O)C=C1CC[C@@H]1[C@@H]2[C@@H](O)C[C@@]2(C)[C@H]1CC[C@]2(O)C(=O)CO [Prednisolone]	1.36 ± 0.94

SMILES	glomerular separation
Nc1nc(F)nc2c1ncn2[C@@H]1O[C@H](CO)[C@@H](O)[C@@H]1O [Fludarabine]	0.97 ± 0.29
CN1CCN2c3ncccc3Cc3ccccc3C2C1 (stereo not given) [Mirtazapine]	0.964 ± 0.35
O=P(O)(O)C(O)(Cc1cccnc1)P(=O)(O)O [Risedronic acid monohydrate]	0.755 ± 0.35
CCN1CCCC1CNC(=O)c1cc(S(N)(=O)=O)ccc1OC (stereo not given) [Sulpiride]	1.08 ± 0.28
CCN1CCN(c2cc3c(cc2F)c(=O)c(C(=O)O)cn3C2CC2)CC1 [Enrofloxacin]	0.888 ± 0.34
COc1cc2c(cc1OC)C(=O)C(CC1CCN(Cc3ccccc3)CC1)C2 (stereo not given) [Donepezil hydrochloride]	0.812 ± 0.32
CN1CCN(C2=Nc3ccccc3Oc3ccc(Cl)cc32)CC1 [Loxapine succinate]	1.15 ± 0.43
CO/N=C(\C(=O)N[C@@H]1C(=O)N2C(C(=O)O)=C(COC(N)=O)CS[C@H]12)c1ccco1 [Cefuroxime sodium salt]	1.05 ± 0.35
CC(C)/N=c1\cc2n(-c3ccc(Cl)cc3)c3ccccc3nc-2cc1Nc1ccc(Cl)cc1 [Clofazimine]	1.02 ± 0.29
CCC1=C(C)CN(C(=O)NCCc2ccc(S(=O)(=O)NC(=O)N[C@H]3CC[C@H](C)CC3)cc2)C1=O [Glimepiride]	0.872 ± 0.29
N=C(N)NC(=O)Cc1c(Cl)cccc1Cl [Guanfacine hydrochloride]	0.827 ± 0.15
CC[N+](CC)(CC)CCC(O)(c1ccccc1)C1CCCCC1 (stereo not given) [Tridihexethyl chloride]	1.14 ± 0.4
CC[N+](CC)(CC(=O)Nc1c(C)cccc1C)Cc1ccccc1 [Denatonium benzoate]	0.973 ± 0.36
CCCCCCC[N+](CC)(CC)CCCCc1ccc(Cl)cc1 [Clofilium tosylate]	0.78 ± 0.37
CN[C@H](CC(C)C)C(=O)N[C@H]1C(=O)N[C@@H](CC(N)=O)C(=O)N[C@H]2C(=O)N[C@H]3C(=O)N[C@H](C(=O)N[C@H](C(=O)O)c4cc(O)cc(O)c4-c4cc3ccc4O)[C@H](O)c3ccc(c(Cl)c3)Oc3cc2cc(c3O[C@@H]2O[C@H](CO)[C@@H](O)[C@H](O)[C@H]2O[C@H]2C[C@](C)(N)[C@H](O)[C@H](C)O2)Oc2ccc(cc2Cl)[C@H]1O [Vancomycin hydrochloride]	0.943 ± 0.23
C[C@H]1C[C@H]2[C@@H]3CCC4=CC(=O)C=C[C@]4(C)[C@@]3(F)[C@@H](O)C[C@]2(C)[C@@]1(O)C(=O)CO [Betamethasone]	1.2 ± 0.31
CN1CCN(CC(=O)N2c3ccccc3C(=O)Nc3cccnc32)CC1 [Pirenzepine dihydrochloride]	1.19 ± 0.65
C[C@@H]1NC(=O)NC1=O [Methylhydantoin-5-(L)]	0.772 ± 0.24
COc1cc(C)nc(-n2nc(C)cc2OC)n1 [Epirizole]	1.39 ± 0.73
CCOCCn1c(N2CCCN(C)CC2)nc2ccccc21 [Emedastine]	0.707 ± 0.16
